Measurements taken from PubChem BioAssay (Tox21).
Inconclusive results are not listed. Activity calls are given as the source filed them. Unless noted, the call rests on the fitted dose curve; in most records, active means well fitted curve in the direction sought with a large enough effect in the repeat runs; inconclusive means weak or mixed curves; inactive means no such curve, though single readings can be large; an effect the other way counts as inactive or inconclusive.

Tests used:
[1] = qHTS RealTime-Glo MT Cell Viability Assay in HEK293 cells - 0 hour (AID 1224880); further: top concentration of the series differs between compounds; nearly all actives have a fitted effect of over 45% in size
Method in brief: (§1)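 qHTS format; HEK293 cells with NanoLuc/prosubstrate reagent, 37 C/5% CO2 for 5 h pre-dosing; compounds 23 nL in DMSO; luminescence at each time point reflects viable cells.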

[2] = A CellTox Green Cytotoxicity Assay to monitor cytotoxicity in HEK293 cells - 32 hour (AID 1224881); further: nearly all actives have a fitted effect of over 40% in size; further: potency means the concentration at half of the fitted maximal effect
Method in brief: (§2)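 Each value comes from one timepoint of a single continuous run in which HEK293 cells with CellTox Green were exposed to compound for up to 40 h at 37 C, dye fluorescence rising with cell death.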

[3] = A CellTox Green Cytotoxicity Assay to monitor cytotoxicity in HepG2 cells - 0 hour (AID 1224882); further: nearly all actives have a fitted effect of over 35% in size
Method in brief: (§3)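 Continuous culture of HepG2 cells with a membrane-impermeant DNA dye; rising fluorescence marks dead cells. Compound exposure lasted up to 40 h at 37 C, with reads every 8 h from 0 h.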

[4] = A CellTox Green Cytotoxicity Assay to monitor cytotoxicity in HEK293 cells - 8 hour (AID 1224884); further: nearly all actives have a fitted effect of over 35% in size
Method in brief: as §2

[5] = qHTS RealTime-Glo MT Cell Viability Assay in HepG2 cells - 16 hour (AID 1224885); further: nearly all actives have a fitted effect of over 50% in size
Method in brief: (§4)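 Luminescence read-out: viable HepG2 cells reduce a prosubstrate to a NanoLuc substrate, giving a signal proportional to live cell number. Reads taken at 0, 8, 16, 24, 32 and 40 h of compound exposure at 37 C.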

[6] = qHTS RealTime-Glo MT Cell Viability Assay in HEK293 cells - 24 hour (AID 1224886); further: nearly all actives have a fitted effect of over 50% in size; further: potency means the concentration at half of the fitted maximal effect; on activity change, negative = cytotoxicity: top concentration of the series differs between compounds
Method in brief: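 Nonlytic real-time viability readout: viable cells convert prosubstrate to NanoLuc substrate, giving luminescence proportional to live cell number. HEK293, 600 cells/well, compound added after 5 h, continuous culture at 37 C.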

[7] = qHTS RealTime-Glo MT Cell Viability Assay in HEK293 cells - 8 hour (AID 1224887); further: nearly all actives have a fitted effect of over 50% in size; further: potency means the concentration at half of the fitted maximal effect; on activity change, negative = cytotoxicity: top concentration of the series differs between compounds
Method in brief: as §1

[8] = qHTS RealTime-Glo MT Cell Viability Assay in HepG2 cells - 0 hour (AID 1224889); further: nearly all actives have a fitted effect of over 50% in size
Method in brief: as §4

[9] = A CellTox Green Cytotoxicity Assay to monitor cytotoxicity in HepG2 cells - 8 hour (AID 1224890); further: nearly all actives have a fitted effect of over 45% in size
Method in brief: as §3

[10] = qHTS assay to identify small molecule antagonists of the estrogen receptor alpha (ER-alpha) signaling pathway using the BG1 cell line in the presence of 0.1 nM 17-beta-estradiol - cell viability counter screen (AID 1259241); further: nearly all actives have a fitted effect of over 40% in size
Method in brief: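 Cells were plated and left 24 hr, compounds in DMSO were pinned in, 17beta-estradiol was added to 0.1 nM final, and after 22 hr CellTiter-Fluor reagent was added for 30 min before fluorescence was read.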

[11] = qHTS assay to identify small molecule antagonists of the androgen receptor (AR) signaling pathway using the MDA cell line in the presence of 0.5 nM R1881 - cell viability counter screen (AID 1259242); further: nearly all actives have a fitted effect of over 45% in size
Method in brief: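 Fluorescence from CellTiter-Fluor, which reports protease activity of live cells, was read 30 min after reagent addition to MDA-kb2 cells that had been incubated 16 hr with compound and 0.5 nM R1881.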

[12] = qHTS assay to identify small molecule HDAC inhibitors - cell viability counter screen (AID 1259365)
Method in brief: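 Counter screen in wild-type HCT-116 cells: compounds dissolved in DMSO are pin-transferred onto overnight-plated cells and left 2hr at 37C. ATP-based CellTiter-Glo luminescence then measures viable cells.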

[13] = qHTS assay to identify small molecule agonists of the sonic hedgehog signaling (Shh) pathway - cell viability counter screen (AID 1259366); further: nearly all actives have a fitted effect of over 50% in size; further: potency means the concentration at half of the fitted maximal effect
Method in brief: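 Cells are plated at 2,000 per well and left 4hr at 37C, 5% CO2 before compound addition. After 23hr of treatment, CellTiter-Fluor reagent is added for 1hr at 37C and fluorescence is measured.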

[14] = qHTS assay to identify small molecule antagonists of the sonic hedgehog signaling (Shh) pathway - cell viability counter screen (AID 1259367); further: nearly all actives have a fitted effect of over 55% in size; further: potency means the concentration at half of the fitted maximal effect
Method in brief: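 Cells: 3T3 Gli1-Luc, 2,000/well, 4 hr pre-incubation. Compounds in DMSO, then conditioned medium. Incubation 24 hr, 37C, 5% CO2. CellTiter-Fluor at 23 hr, 1 hr, fluorescence.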

[15] = A CellTox Green Cytotoxicity Assay to monitor cytotoxicity in HEK293 cells - 16 hour (AID 1224888); further: nearly all actives have a fitted effect of over 35% in size
Method in brief: as §2

[16] = target: Estrogen receptor (Homo sapiens) (UniProt P03372); test: qHTS assay to identify small molecule antagonists of the estrogen receptor alpha (ER-alpha) signaling pathway using the BG1 cell line in the presence of 0.1 nM 17-beta-estradiol (AID 1259244); further: nearly all actives have a fitted effect of over 50% in size
Method in brief: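 Quantitative high-throughput screen in VM7Luc4E2 cells: compound plus 0.1 nM E2 (final), 22 h, 37C, 5% CO2; ONE-Glo added, 30 min room temperature, luminescence measured.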

[17] = qHTS assay to identify small molecule phospholipidosis (PLD) inducers (AID 1259344; active means well fitted curve in the direction sought with a large enough effect; an effect the other way counts as inactive or inconclusive)
Method in brief: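 Phospholipidosis is scored by imaging LipidTOX-stained pits in HepG2 cells exposed to compound for 24 h at 37 C; pit counts and integrated intensities per well and per cell serve as outputs.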

[18] = qHTS assay to identify small molecule HDAC inhibitors (AID 1259364); further: nearly all actives have a fitted effect of over 45% in size; further: potency means the concentration at half of the fitted maximal effect; on activity change, negative = inhibition: top concentration of the series differs between compounds
Method in brief: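 Endogenous HDAC class I/II activity was measured in wild-type HCT-116 cells by HDAC-Glo luminescence after 2 h compound treatment.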

[19] = A CellTox Green Cytotoxicity Assay to monitor cytotoxicity in HepG2 cells - 32 hour (AID 1224883); further: nearly all actives have a fitted effect of over 50% in size
Method in brief: as §3

[20] = target: Androgen receptor (Homo sapiens) (UniProt P10275); test: qHTS assay to identify small molecule antagonists of the androgen receptor (AR) signaling pathway using the MDA cell line in the presence of 0.5 nM R1881 (AID 1259243); further: nearly all actives have a fitted effect of over 50% in size
Method in brief: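 Inhibition of R1881 (0.5 nM final) induced reporter signal was measured in human MDA-kb2 cells; note the MMTV promoter also responds to GR. Exposure lasted 16 hr at 37C.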
On the % scale 0 is the no-effect control and ±100 the full control effect.

Chain of Estrogen receptor (Homo sapiens) (P03372 whole entry, looked up): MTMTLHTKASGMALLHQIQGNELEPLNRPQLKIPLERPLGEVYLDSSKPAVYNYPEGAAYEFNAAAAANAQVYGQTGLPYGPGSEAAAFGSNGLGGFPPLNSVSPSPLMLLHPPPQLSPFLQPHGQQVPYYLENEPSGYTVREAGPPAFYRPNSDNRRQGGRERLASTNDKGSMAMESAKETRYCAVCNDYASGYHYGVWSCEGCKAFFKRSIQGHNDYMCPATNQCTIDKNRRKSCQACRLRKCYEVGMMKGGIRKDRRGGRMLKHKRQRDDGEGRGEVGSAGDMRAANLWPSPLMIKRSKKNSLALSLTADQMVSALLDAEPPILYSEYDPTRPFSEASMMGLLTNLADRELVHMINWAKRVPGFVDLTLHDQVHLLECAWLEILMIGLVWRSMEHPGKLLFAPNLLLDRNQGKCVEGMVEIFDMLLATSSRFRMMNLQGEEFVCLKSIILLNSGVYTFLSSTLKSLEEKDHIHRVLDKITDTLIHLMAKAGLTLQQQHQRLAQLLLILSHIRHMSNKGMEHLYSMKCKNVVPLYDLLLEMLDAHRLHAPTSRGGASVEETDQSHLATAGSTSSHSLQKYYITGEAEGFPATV
Chain of Androgen receptor (Homo sapiens) (P10275 whole entry, looked up): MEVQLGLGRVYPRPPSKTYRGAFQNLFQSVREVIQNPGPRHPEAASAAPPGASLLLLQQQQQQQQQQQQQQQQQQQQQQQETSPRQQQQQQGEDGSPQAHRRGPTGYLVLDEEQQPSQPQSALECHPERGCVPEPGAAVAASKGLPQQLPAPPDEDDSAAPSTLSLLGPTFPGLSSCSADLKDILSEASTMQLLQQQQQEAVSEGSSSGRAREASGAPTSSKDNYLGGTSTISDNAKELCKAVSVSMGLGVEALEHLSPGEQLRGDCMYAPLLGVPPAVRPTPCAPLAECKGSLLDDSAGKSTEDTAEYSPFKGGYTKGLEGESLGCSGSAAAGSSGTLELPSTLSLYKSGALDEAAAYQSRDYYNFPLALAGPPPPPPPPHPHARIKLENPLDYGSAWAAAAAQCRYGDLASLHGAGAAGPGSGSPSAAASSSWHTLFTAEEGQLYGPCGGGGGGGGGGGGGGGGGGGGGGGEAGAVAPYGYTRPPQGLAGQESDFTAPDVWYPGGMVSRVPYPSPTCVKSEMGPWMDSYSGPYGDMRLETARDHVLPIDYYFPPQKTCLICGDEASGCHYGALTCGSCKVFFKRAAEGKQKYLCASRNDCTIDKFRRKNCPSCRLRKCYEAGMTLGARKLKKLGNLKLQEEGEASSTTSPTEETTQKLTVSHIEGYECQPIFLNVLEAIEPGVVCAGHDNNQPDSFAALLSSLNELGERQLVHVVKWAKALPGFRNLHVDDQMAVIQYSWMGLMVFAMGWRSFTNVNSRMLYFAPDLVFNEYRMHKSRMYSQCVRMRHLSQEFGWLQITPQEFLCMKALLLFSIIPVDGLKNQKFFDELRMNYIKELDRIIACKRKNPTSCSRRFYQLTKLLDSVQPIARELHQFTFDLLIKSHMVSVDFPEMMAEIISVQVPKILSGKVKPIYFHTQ

CCCCCCCCc1ccc(S(=O)(=O)O)cc1
active: Potency [2] 54.5 µM
inactive: outcome [1] | Potency [3] | Potency [4] | outcome [5] | Potency [6] | Potency [7] | Potency [8] | Potency [9] | Potency [10] | outcome [11] | outcome [12] | Potency [13] | Potency [14]

O=c1oc2c(O)c(O)cc3c(=O)oc4c(O)c(O)cc1c4c23
inactive: activity change, negative = cytotoxicity [1] -5.71% [at 15.8 µM] | cytotoxicity increase [2] 18.3% [at 15.8 µM] | cytotoxicity [3] -11.8% [at 15.8 µM] | cytotoxicity increase [4] 7.37% [at 15.8 µM] | activity change, negative = cytotoxic [5] -6.97% [at 15.8 µM] | activity change, negative = cytotoxicity [6] -7.55% [at 15.8 µM] | activity change, negative = cytotoxicity [7] -0.845% [at 15.8 µM] | activity change [15] 13% [at 15.8 µM, hits give high values] | cytotoxicity increase [9] -1.27% [at 15.8 µM] | activity change, negative = cytotoxicity [10] 3.69% [at 19 µM] | viability change, negative = cytotoxic [11] -6.98% [at 19 µM] | activity change, negative = inhibition [16] 1.12% [at 19 µM] | outcome [17] | activity change, negative = inhibition [18] -0.133% [at 19 µM] | activity change, negative = cytotoxicity [12] 2.83% [at 19 µM] | viability change, negative = cytotoxic [13] -17.2% [at 19 µM] | viability change, negative = cytotoxic [14] 1.3% [at 19 µM]

CNCCC(Oc1ccccc1OC)c1ccccc1 (stereo not given)
inactive: outcome [1] | Potency [2] | Potency [19] | Potency [4] | outcome [5] | Potency [6] | Potency [7] | Potency [15] | Potency [8] | Potency [9] | Potency [10] | outcome [11] | Potency [16] | outcome [17] | Potency [18] | outcome [12] | Potency [13] | Potency [14]

Cc1onc(-c2ccccc2)c1C(=O)Cl
inactive: outcome [1] | Potency [2] | Potency [3] | Potency [4] | outcome [5] | Potency [6] | Potency [7] | Potency [15] | Potency [10] | outcome [11] | Potency [18] | outcome [12] | Potency [13] | Potency [14]

O=Cc1ccc(O)c(O)c1O
inactive: outcome [1] | Potency [2] | Potency [3] | Potency [4] | outcome [5] | Potency [6] | Potency [7] | Potency [15] | Potency [8] | Potency [10] | outcome [11] | Potency [20] | Potency [18] | outcome [12]

CN(C)C(=O)NC1(c2ccccc2)CCN(CCC[C@]2(c3ccc(Cl)c(Cl)c3)CCCN(C(=O)c3ccccc3)C2)CC1
inactive: activity change, negative = cytotoxicity [1] 0.507% [at 15.8 µM] | cytotoxicity increase [2] 19.1% [at 15.8 µM] | cytotoxicity [3] -1.48% [at 15.8 µM] | cytotoxicity increase [4] -1.4% [at 15.8 µM] | activity change, negative = cytotoxic [5] -10.4% [at 15.8 µM] | activity change, negative = cytotoxicity [7] -28.2% [at 15.8 µM] | activity change [15] -0.407% [at 15.8 µM, hits give high values] | cytotoxicity increase [9] 9.35% [at 15.8 µM] | activity change, negative = cytotoxicity [10] 3.34% [at 19 µM] | viability change, negative = cytotoxic [11] -6.41% [at 19 µM] | activity change, negative = inhibition [16] 3.38% [at 19 µM] | activity change, negative = inhibition [18] -4.11% [at 19 µM] | activity change, negative = cytotoxicity [12] -5.58% [at 19 µM]
active: Potency [13] 13 µM

CCCCCCOc1ccc(N)cc1
active: Potency [7] 19.5 µM
inactive: outcome [1] | Potency [2] | Potency [3] | Potency [4] | outcome [5] | Potency [15] | Potency [8] | Potency [9] | Potency [10] | outcome [11] | Potency [16] | outcome [12] | Potency [13] | Potency [14]

CCN(CC)C(=O)N(CC)CC
inactive: outcome [1] | Potency [2] | Potency [4] | outcome [5] | Potency [6] | Potency [7] | Potency [15] | Potency [8] | Potency [9] | Potency [10] | outcome [11] | Potency [18] | outcome [12] | Potency [13] | Potency [14]

O=c1[nH]cnc2c1ncn2[C@@H]1O[C@H](CO)[C@@H](O)[C@H]1O
inactive: outcome [1] | Potency [2] | Potency [4] | outcome [5] | Potency [6] | Potency [7] | Potency [15] | Potency [8] | Potency [9] | Potency [10] | outcome [11] | outcome [17] | Potency [18] | outcome [12] | Potency [13] | Potency [14]

CC(C)(C)c1ccc(OC(=O)c2ccccc2O)cc1
inactive: outcome [1] | Potency [2] | Potency [19] | Potency [4] | Potency [6] | Potency [7] | Potency [15] | Potency [8] | Potency [10] | outcome [11] | Potency [16] | outcome [12] | Potency [13] | Potency [14]
active: Potency [18] 27.3 µM

CC[C@H]1CC[C@H](NCc2cc3c(cc2OC)[C@H]2C[C@H]2C(=O)N3C)[C@H](c2ccccc2)N1
active: Potency [6] 21.9 µM | Potency [14] 8.63 µM
inactive: outcome [1] | Potency [2] | Potency [4] | outcome [5] | Potency [15] | Potency [8] | Potency [9] | outcome [11] | outcome [12]

COc1ccc(Nc2ccc(OC)cc2)cc1
inactive: Potency [2] | Potency [3] | Potency [19] | Potency [4] | outcome [5] | Potency [15] | Potency [8] | Potency [9] | Potency [10] | outcome [11] | Potency [16] | outcome [12] | Potency [13] | Potency [14]
active: Potency [7] 14.1 µM | Potency [18] 27.8 µM

C=CCCCCCCCCO
inactive: outcome [1] | Potency [3] | Potency [4] | outcome [5] | Potency [6] | Potency [7] | Potency [15] | Potency [8] | Potency [9] | Potency [10] | outcome [11] | Potency [16] | Potency [18] | outcome [12] | Potency [13] | Potency [14]
